Values joined by “and” are separate entries in the source; they are usually repeats but may differ in a detail not shown here. Identical values can stand only once. Compounds without any hit were thinned out: in the full panel of roughly 83,000, 20% have a hit.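 Interpretation: 100, growth as untreated; towards 0, rising growth inhibition; 0, no net growth; 0 to -100, cell death. Compounds scoring below 10 were considered active.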 Values without a mark were called inactive. Active and inactive are the calls of the source.
System: MDA-MB-468 breast
Assay: NCI-60 one-dose screen, 48 h (100 = growth as untreated, 0 = no growth, -100 = all killed)
Conditions: 10 µM unless noted

| SMILES | growth |
| --- | --- |
| CCOc1ccc(-n2cc(-c3ccc(N(C)C)cc3)[n+]3c2CCCCC3)cc1 | -17.4% (active) |
| O=C(Nc1cccc(Cn2c(=O)[nH]c3ccc(Oc4ncccn4)cc3c2=O)c1)c1cccc(Cl)c1 | 18.6% |
| CCN(CC)CC(=O)Nc1cccc(C(=O)OC(C)C)c1 | 115% |
| C[C@]12C[C@H]1CC[C@]1(C)[C@@H]2CC[C@@]23C[C@H](CC[C@H]21)[C@@](O)(CO)C3 | 82.3% |
| CN1CCN(Cc2ccc(NC(=O)c3ccc(C#Cc4c(N)ncc5ccc(F)cc45)cc3)cc2C(F)(F)F)CC1 | -73.6% (active) |
| Cc1ccc2nc(NC(=O)CSc3nc(-c4ccccc4)c(C#N)c4nnnn34)sc2c1 | 107% |
| CCOc1ncc([N+](=O)[O-])c(OCC)n1 | 115% |
| COc1ccccc1C(C)=O | 108% and 111% |
| COc1ccc(C(O)c2cc3c(N)c(C(=O)Nc4ccc(Br)cc4)sc3nc2C)cc1 (stereo not given) | -0.733% (active) |
| Cc1[nH]c(C2CC(c3ccc(C(F)(F)F)c(F)c3)=NN2c2ccccc2)c(C)c1C(=O)NCC(F)(F)F (stereo not given) | 86.5% |
| O=c1ccn(C2OC(F)(CO)C(O)C2F)c(=O)[nH]1 (stereo not given) | 126% |
| Fc1ccc2nc(-c3cnn4cccnc34)sc2c1 | -2.57% (active) |
| O=[N+]([O-])c1ccc(N/N=C\c2ccc(O)cc2O)nc1 | 56% |
| COc1ccc2c(c1)CCc1[nH]nc(-c3cc(OC)c(OC)c(OC)c3)c1-2 | -4.62% (active) |
| CC1=C(C#N)C(=O)NC(C)C1 (stereo not given) | 108% |

Source: PubChem BioAssay (NCI)
